Source: PMC5540273 (PLoS ONE, 2017)

Experiments:
Settings in all cases: concentration: 1 μM,replicates: in singlicate; n = 1
NEK11 = system: NEK11
NEK1 = system: NEK1
NEK2 = system: NEK2
NEK3 = system: NEK3
NEK4 = system: NEK4
NEK5 = system: NEK5
NEK6 = system: NEK6
NEK7 = system: NEK7
NEK9 = system: NEK9
NIK = system: T1, NIK
T1 construct: gene MAP3K14

NIM1 = system: T2, NIM1
T2 construct: gene MGC42105

NLK = system: NLK
OSR1 = system: T3, OSR1
T3 construct: gene OXSR1

PAK1 = system: PAK1
PAK2 = system: PAK2
PAK3 = system: PAK3
PAK4 = system: PAK4
PAK6 = system: PAK6
PAK7 = system: PAK7
PCTK1 = system: T4, PCTK1
T4 construct: gene CDK16
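Note: KINOMEscan kinase panel screen.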

Compound	%Inh (NEK11)	%Inh (NEK1)	%Inh (NEK2)	%Inh (NEK3)	%Inh (NEK4)	%Inh (NEK5)	%Inh (NEK6)	%Inh (NEK7)	%Inh (NEK9)	%Inh (NIK)	%Inh (NIM1)	%Inh (NLK)	%Inh (OSR1)	%Inh (PAK1)	%Inh (PAK2)	%Inh (PAK3)	%Inh (PAK4)	%Inh (PAK6)	%Inh (PAK7)	%Inh (PCTK1)
FC(F)(F)c1cc(Br)cc(Nc2nccc(-c3cnn4ncccc34)n2)c1 [GW810578]	0%	0%	1%	15%	2%	30%	51%	60%	15%	21%	0%	0%	2%	11%	45%	27%	22%	20%	6%	3%
COc1cccc(C2=C(Nc3cccc(Cl)c3)C(=O)NC2=O)c1 [SB-341556]	0%	0%	13%	5%	29%	0%	0%	5%	1%	26%	3%	5%	27%	4%	19%	100%	0%	0%	8%	9%
N#Cc1cccc(C(=O)NC2CCN(c3ccnc(Nc4ccc(F)cc4)n3)C2)c1 (centres unmarked) [GSK1379708]	3%	0%	0%	7%	11%	5%	12%	0%	0%	13%	16%	0%	6%	0%	4%	0%	0%	27%	0%	1%
Cc1ccn2nc(-c3ccc(F)cc3)c(-c3ccncc3)c2c1.Cl [GW457859]	43%	12%	0%	3%	0%	0%	0%	0%	4%	38%	20%	79%	0%	0%	0%	0%	0%	0%	21%	0%
Cc1cccc(-c2nc(Nc3ccncc3)c3sccc3n2)n1 [GW869641]	31%	0%	5%	10%	14%	4%	16%	3%	14%	0%	35%	60%	24%	15%	30%	50%	23%	11%	2%	22%
CC(=O)Nc1nc2cnc(Nc3cc(NC(=O)c4cccc(CC(C)(C)C#N)c4)ccc3C)nc2s1	0%	13%	6%	30%	0%	0%	13%	5%	5%	0%	23%	1%	41%	25%	25%	28%	8%	21%	2%	25%
Cc1ccc2c(-c3ccnc(Nc4ccc(C(F)(F)F)cc4)n3)cnn2n1 [GW819776]	0%	0%	0%	78%	9%	84%	0%	2%	6%	10%	3%	24%	0%	1%	50%	18%	0%	0%	0%	6%
Cn1ccc2ncnc(Oc3ccc(NC(=O)Nc4cnn(C(C)(C)C)c4)c(Cl)c3)c21	0%	0%	0%	12%	0%	6%	2%	0%	0%	0%	0%	38%	6%	13%	34%	45%	5%	19%	0%	24%
CCn1c(-c2nonc2N)nc2cncc(Br)c21 [SB-738004]	40%	0%	0%	19%	0%	10%	19%	0%	11%	79%	37%	22%	0%	0%	16%	1%	7%	15%	32%	0%
COc1ccc(Nc2nccc(N3CCC(NC(=O)c4cccc(C#N)c4)C3)n2)cc1 (centres unmarked) [GSK1379730]	0%	0%	0%	0%	3%	12%	30%	0%	0%	0%	0%	0%	0%	0%	0%	24%	0%	0%	0%	3%
